Test results as given in PubChem BioAssay (NCI).
About 83,000 compounds went through this panel and 20% of them were active in at least one assay; those are over-represented in the sample as a whole.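 Compound tested at a single concentration for 48 hours in 96-well plates; a percent growth value below 10 was scored as active.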 Values without a mark were called inactive. Activity calls are given as the source filed them.

Columns and labels:
Assay in all cases: NCI-60 one-dose screen, 48 h (100 = growth as untreated, 0 = no growth, -100 = all killed)
Details in all cases: 10 µM unless noted
T-47D breast = test system: T-47D breast
BT-549 breast = test system: BT-549 breast
MDA-MB-435 melanoma = test system: MDA-MB-435 melanoma
SW-620 colon = test system: SW-620 colon
MCF7 breast = test system: MCF7 breast
HCT-116 colon = test system: HCT-116 colon
HCC-2998 colon = test system: HCC-2998 colon
KM12 colon = test system: KM12 colon

| SMILES | growth (T-47D breast) | growth (BT-549 breast) | growth (MDA-MB-435 melanoma) | growth (SW-620 colon) | growth (MCF7 breast) | growth (HCT-116 colon) | growth (HCC-2998 colon) | growth (KM12 colon) |
| --- | --- | --- | --- | --- | --- | --- | --- | --- |
| O=S(=O)(Nc1ccc(I)cc1Cl)c1ccc(-c2cnc(C3CC3)o2)cc1 | 31.7% | 34.9% | -4.66% (active) | 17.9% | 23.1% | 22.1% | 78.6% | 26% |
| CCO/C=N/C1=C(C#N)C(c2ccc(F)cc2)c2sc3c(C)cccc3c2O1 (stereo not drawn) | 62.1% | 20% | -31.2% (active) | 19.6% | 14.6% | 6.05% (active) | 18.7% | 8.6% (active) |
| Cn1ccnc1C(=O)/C=C/c1ccc(NC(=O)c2c(F)c(F)c(F)c(F)c2F)cc1 | 103% | 98.2% | 107% | 105% | 70.8% | 101% | 125% | 105% |
| O=C(CSc1nc2ccccc2c(=O)n1-c1ccc(Cl)cc1)N/N=C/c1ccc(N2CCCCC2)cc1 | 74.6% | 104% | 86.9% | 65.9% | 67.5% | 36.9% | 118% | 96.4% |
| Clc1cccc(/C=N/Nc2nc(N/N=C/c3cccc(Cl)c3Cl)nc(N3CCCCC3)n2)c1Cl | 48.3% | 97.3% | 68.8% | 42.6% | 71.2% | 48.8% | 97.4% | 67.2% |
| Cc1ccc(C2=NN(C)C(=O)C3(CCCC3)C2)cc1 | 102% | 117% | 107% | 103% | 89.8% | 104% | 110% | 104% |
| Nc1ccccc1NC(=O)c1ccc(NC(=O)C/C=C/c2cccnc2)cc1 | 12.2% | 25.1% | 26.3% | 15.7% | 17.4% | -29.3% (active) | 9.69% (active) | 33.2% |
| COc1ccc(/C=N/NC2=NC3C(S2)N(C)C(=O)N3C)cc1 (stereo not drawn) | 26.7% | 66% | -56.4% (active) | 16.1% | 15.4% | 33.5% | 67% | 20.8% |
| O=C1[C@@H]2Cc3c([nH]c4ccccc34)[C@H](c3c(Cl)cccc3Cl)N2C(=O)CN1C1CCN(CC2CCCCC2)CC1 | 61% | 63.2% | 73.6% | 10.2% | 18.4% | 4.3% (active) | 73.4% | 68.7% |
| CCOc1cccc(-c2nc3sccn3c2-c2ccnc(S(C)(=O)=O)n2)c1 | 65.8% | 122% | 95% | 103% | 36% | 92.6% | 80.8% | 87.6% |
| CCN(CC)CCn1c2ccc(O)cc2c2sc3cc(OC)ccc3c(=O)c21 | 59.3% | 68.1% | 19.4% | -50.8% (active) | -55.2% (active) | -46% (active) | 36.6% | 25% |
| CCO/C=N/C1=C(C#N)C(c2ccc(Cl)cc2)c2sc3c(C)cccc3c2O1 (stereo not drawn) | 33.5% | 38.8% | -49.6% (active) | 26.5% | 14.5% | 14.8% | 9.57% (active) | 15.2% |
| CCCCCc1ccc(S(=O)(=O)Nc2cccc(-c3csc(NC(=O)CCCCCN4CCN(CCO)CC4)n3)c2)cc1 | 73.5% | 102% | 36.8% | 25.6% | 19.8% | 30.3% | 41.5% | 88% |
| CNCc1cccc2c1OCCCCCCC(C)(O)CC(C)(C)S(=O)(=O)c1ccc(cc1)-c1cnc(N)c(n1)C(=O)N2 (stereo not drawn) | 56.1% | 27.9% | -85.6% (active) | 5.13% (active) | -58.1% (active) | -82.3% (active) | -6.01% (active) | -68.1% (active) |
| CC1(C)CC[C@]23CC[C@]4(C)[C@H](CC[C@@H]5[C@@]6(C)CCCN(CO)C(C)(C)[C@@H]6CC[C@]54C)[C@H]2[C@H]1OC3 | 57.3% | 85.5% | 88.7% | 9.58% (active) | 17.1% | 22.1% | 3.53% (active) | 56.4% |
| COc1c(N2CC3CCCNC3C2)c(F)cc2c(=O)c(C(=O)N/N=C/c3c[nH]c4ccccc34)cn(C3CC3)c12 (stereo not drawn) | 116% | 100% | 105% | 90.7% | 55% | 56.7% | 119% | 98.7% |

| SMILES | growth (T-47D breast) | growth (BT-549 breast) | growth (MDA-MB-435 melanoma) | growth (SW-620 colon) | growth (MCF7 breast) | growth (HCT-116 colon) | growth (HCC-2998 colon) | growth (KM12 colon) |
| --- | --- | --- | --- | --- | --- | --- | --- | --- |
| COc1cccc(/C=C(/C)c2ccc3cccc(OC)c3[o+]2)c1O | 100% | 85.1% | 104% | 106% | 90.9% | 102% | 120% | 99.1% |
| O=C1[C@H]2Cc3c([nH]c4ccccc34)[C@@H](c3ccc(Br)cc3)N2C(=O)CN1C1CCN(CC2CCCCC2)CC1 | 44.7% | -3.47% (active) | -88% (active) | -83.4% (active) | -99.1% (active) | -93.2% (active) | -98.8% (active) | -90.1% (active) |
| Cc1nn(-c2ccccc2)c2ncnc(N/N=C/c3ccccc3)c12 | 75% | 97.4% | 96.9% | 107% | 80.4% | 98.1% | 115% | 80.9% |
| O=C1/C(=C/C=C/c2ccco2)SC(=S)N1c1ccccc1 | 76.8% | 65.2% | 89.1% | 98.9% | 57.4% | 35.3% | 87.3% | 94.4% |
| COc1cc2c(cc1OC)C(Sc1ccc(F)cc1)c1c(nc(N)c(C#N)c1N)O2 (stereo not drawn) | -28.1% (active) | 77.6% | -52.9% (active) | -16.7% (active) | -88.3% (active) | -74.2% (active) | -86.1% (active) | -62.9% (active) |
| COc1ccc(-c2nn(-c3ccc(S(C)(=O)=O)cc3)cc2/C=N/O)cc1 | 106% | 112% | 109% | 104% | 106% | 107% | 115% | 104% |
| O=C1CCCC2=C1C(c1c[nH]c3ccc(Br)cc13)Cc1cc(Br)ccc1N2 (stereo not drawn) | 20.7% | 39.4% | -10.2% (active) | 22.7% | 23.4% | 19.3% | 68.2% | 21.7% |
| CC(=O)N1C(=S)NC(=O)C1CC(C)C (stereo not drawn) | 100% | 115% | 103% | 102% | 97.7% | 106% | 108% | 101% |
| NS(=O)(=O)c1ccc(Nc2nc(N/N=C/CCc3ccccc3)nc(Nc3ccccc3)n2)cc1 | 102% | 99.4% | 101% | 104% | 96.3% | 103% | 113% | 109% |
| CC/C(=C/c1c(O)cccc1OC)c1ccc2c(OC)cccc2[o+]1 | 106% | 98.5% | 97.7% | 101% | 86.4% | 104% | 106% | 98.9% |
| O=c1[nH]c(Sc2sc3ccc(Cl)cc3c2CBr)nc(=S)[nH]1 | -0.0992% (active) | 48.5% | 15.1% | 40.4% | 15.2% | 38.6% | 48.5% | 12.8% |
| COc1ccc(/C=C(\C#N)C(=O)N2c3ccccc3Sc3ccc(SC)cc32)cc1F | 70.9% | 104% | 97.9% | 95.2% | 95.9% | 91.2% | 90.5% | 95.3% |
| O=C1Nc2ccccc2/C1=C/c1ccc(CO)n1-c1ccc(Cl)cc1 | 62.9% | 55.3% | -25.5% (active) | 32.4% | 24.1% | 23.8% | 78.3% | 13.4% |
| N=c1c2cc(-c3ccccc3)oc2ncn1/N=C/c1ccc(Cl)cc1 | 81% | 105% | 72.6% | 29.5% | 70.8% | 66.6% | 102% | 31% |
| C#Cc1nc(/C=C/C(=O)c2nccn2C)cs1 | -23.4% (active) | -59.1% (active) | 1.27% (active) | -24.9% (active) | -30% (active) | -48.8% (active) | -83.1% (active) | -43.5% (active) |
